For 4 compounds, outcome and AC50 results are on record in PubChem BioAssay (EPA / NIEHS).

A short description of experiment [1]: ATG_E_Box_CIS: Attagene CIS-FACTORIAL HepG2 Assay for human Enhancer Box (E-box) (AID 2282936). As to conditions: HepG2 E-box cis-reporter transcription, actives raise or lower the signal. The essentials: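 DMSO served as negative control and baseline for bidirectional fitting. Human hepatoma HepG2 cells, transiently transfected with cis-reporter constructs, were dosed 24 h; reporter mRNA read by RT-PCR and capillary electrophoresis.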

Experiment [2] can be described thus: ATG_M_61_CIS: Attagene CIS-FACTORIAL HepG2 Assay for M61 Transcription Factor (Internal Marker) (AID 2282937). As to conditions: HepG2 Attagene CIS-FACTORIAL M61 internal marker reporter; actives raise or lower the signal. The essentials:
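HepG2 cells transiently transfected with multiplexed cis-promoter reporter units reporting endogenous transcription factor activity, measured 24 h after dosing. Reporter mRNA quantified by RT-PCR and capillary electrophoresis; bidirectional fit against DMSO baseline.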

Experiment [3] is described as follows: ATG_EGR_CIS: Attagene CIS-FACTORIAL HepG2 Assay for human Early Growth Response 1 (EGR1) (AID 2282938). As to conditions: HepG2 Attagene CIS-FACTORIAL EGR reporter mRNA; actives raise or lower the signal. The essentials:
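HepG2 cells transiently transfected with cis-element-driven multiplexed reporter units, dosed for 24 h. EGR1-element reporter mRNA quantified by RT-PCR, 6-FAM labelling, HpaI digestion and capillary electrophoresis; bidirectional fit versus DMSO.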

Experiment [4] is described as follows: ATG_M_19_CIS: Attagene CIS-FACTORIAL HepG2 Assay for M19 Transcription Factor (Internal Marker) (AID 2282939). As to conditions: HepG2 Attagene CIS-FACTORIAL M19 internal marker reporter; actives raise or lower the signal. The essentials: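 Following a 24 h exposure, RNA from transfected HepG2 cells was reverse-transcribed, PCR-amplified with reporter-specific primers, end-labelled with 6-FAM and HpaI-digested before capillary separation. Values represent gain or loss versus DMSO.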

Experiment [5] in a line: ATG_ERE_CIS: Attagene CIS-FACTORIAL HepG2 Assay for Estrogen Response Element (ERE) (AID 2282940). The conditions noted are these: HepG2 ERE cis-reporter, Attagene RNA transcript; actives raise or lower the signal. The essentials: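 HepG2, transient cis-reporter units, 24 h exposure. RNA isolated, oligo(dT) RT, reporter-specific PCR, FAM extension, HpaI cut, CE detection. Gain/loss-of-signal vs DMSO.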

The nature of experiment [6]: ATG_Ets_CIS: Attagene CIS-FACTORIAL HepG2 Assay for human Erythroblast Transformation Specific (ETS) (AID 2282941). As to conditions: HepG2 ETS cis-reporter transcription, actives raise or lower the signal. The essentials:
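HepG2 cells transfected with multiple cis-regulated reporter units measuring endogenous ETS-driven transcription, 24 h after dosing. Reporter mRNA quantified by RT-PCR with capillary electrophoresis; bidirectional fit relative to DMSO.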

For experiment [7], the target named is Hepatocyte nuclear factor 3-beta (Homo sapiens) (UniProt Q9Y261). Description: ATG_FoxA2_CIS: Attagene CIS-FACTORIAL HepG2 Assay for human Forkhead box A2 (FOXA2) (AID 2282942). The conditions noted are these: HepG2 cis-reporter transcription factor activity, 24 h; actives raise or lower the signal. The essentials:
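HepG2 transiently transfected with a multiplexed cis-promoter reporter library read endogenous FOXA2 activity. After 24 h compound exposure, reporter mRNA was quantified by RT-PCR, HpaI digestion and capillary electrophoresis. Bidirectional fit against DMSO.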

Experiment [8] can be described thus: ATG_FoxO_CIS: Attagene CIS-FACTORIAL HepG2 Assay for human Forkhead box O (FoxO) (AID 2282943). The conditions noted are these: HepG2 Attagene cis-reporter, FoxO element, mRNA; actives raise or lower the signal. The essentials: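 Endogenous transcription factor activity read from multiplexed cis-promoter reporter transcripts in transiently transfected HepG2, 24 h after dosing. Reporter RNA measured via RT-PCR plus capillary electrophoresis of FAM-labeled products; gain or loss relative to DMSO.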

The nature of experiment [9]: ATG_GATA_CIS: Attagene CIS-FACTORIAL HepG2 Assay for human GATA Binding Protein (AID 2282944). As to conditions: HepG2 GATA cis-element reporter, Attagene multiplex mRNA; actives raise or lower the signal. The essentials:
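DMSO serves as negative control and baseline for bidirectional fitting of reporter mRNA changes. HepG2 cells bearing transiently transfected cis-promoter reporters were exposed 24 h; transcripts detected via RT-PCR and capillary electrophoresis.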

A short description of experiment [10]: ATG_GLI_CIS: Attagene CIS-FACTORIAL HepG2 Assay for human Zinc Finger Protein GLI1 (AID 2282945). As to conditions: HepG2, Attagene cis-factorial reporter mRNA, GLI element; actives raise or lower the signal. The essentials:
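Bidirectional curve fits relative to DMSO, using reporter mRNA levels from RT-PCR plus capillary electrophoresis. Cells were HepG2 transiently carrying cis-regulated reporter constructs, harvested 24 h after dosing.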

Experiment [11] concerns the target Bile acid receptor (Homo sapiens) (UniProt Q96RI1). Description: ATG_IR1_CIS: Attagene CIS-FACTORIAL HepG2 Assay for human Nuclear Receptor Subfamily 1 Group H Member 4 (NR1H4), IR1 submotif (AID 2282946). As to conditions: IR1 reporter transcription, actives raise or lower the signal. The essentials:
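Cells (human HepG2) carry transiently transfected cis-promoter reporter transcription units. Compounds are incubated 24 h, total RNA is reverse-transcribed and amplified, and labelled fragments are resolved by capillary electrophoresis. Curves use DMSO as baseline.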

Experiment [12] can be described thus: ATG_GRE_CIS: Attagene CIS-FACTORIAL HepG2 Assay for human Glucocorticoid Response Elements (GRE) (AID 2282947). As to conditions: HepG2 GRE cis-reporter, Attagene multiplex mRNA; actives raise or lower the signal. The essentials:
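Assay uses human hepatoma HepG2 cells transfected with cis-promoter reporter units, exposed 24 h. mRNA from reporters detected by RT-PCR plus capillary electrophoresis; DMSO serves as negative control and baseline.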

Experiment [13] can be described thus: ATG_ISRE_CIS: Attagene CIS-FACTORIAL HepG2 Assay for human Interferon Regulatory Factor 1 (IRF1) binding to an Interferon-Stimulated Response Element (ISRE) (AID 2282948). As to conditions: HepG2 ISRE cis-reporter (Attagene), mRNA transcription readout; actives raise or lower the signal. The essentials: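 Transiently transfected HepG2 cells carrying cis-element reporter units, dosed 24 hours. Reporter mRNA quantified by RT-PCR, fluorescent primer extension, HpaI digestion and capillary electrophoresis. Bidirectional fitting relative to DMSO.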

Experiment [14] in a line: ATG_M_32_CIS: Attagene CIS-FACTORIAL HepG2 Assay for M32 Transcription Factor (Internal Marker) (AID 2282949).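 Further: background control marker of the multiplexed CIS panel rather than a real target.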 The conditions noted are these: HepG2 Attagene cis-factorial M32 reporter, mRNA; actives raise or lower the signal. The essentials:
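Following 24 h chemical exposure of HepG2 cells transiently expressing cis-promoter reporter constructs, reporter transcript levels were determined by RT-PCR with fluorescent labelling and capillary electrophoresis, then fitted bidirectionally against DMSO.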

The nature of experiment [15]: ATG_M_06_CIS: Attagene CIS-FACTORIAL HepG2 Assay for M06 Transcription Factor (Internal Marker) (AID 2282950). As to conditions: HepG2 Attagene CIS-FACTORIAL M06 internal marker reporter; actives raise or lower the signal. The essentials: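 Fluorescence-labelled RT-PCR products from cis-promoter reporter units, cut with HpaI and resolved by capillary electrophoresis, give the signal. Cells are human HepG2, dosed for 24 h. Serves as background control, fitted relative to DMSO.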

Experiment [16] concerns the target Hypoxia-inducible factor 1-alpha (Homo sapiens) (UniProt Q16665). Description: ATG_HIF1a_CIS: Attagene CIS-FACTORIAL HepG2 Assay for human Hypoxia Inducible Factor 1 (HIF1A) (AID 2282951). As to conditions: HepG2 Attagene cis-factorial HIF1a reporter transcription; actives raise or lower the signal. The essentials: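 HepG2 cells transiently transfected with multiple cis-regulated reporter transcription units measure endogenous transcription factor activity. After 24 h exposure, reporter mRNA is quantified by RT-PCR with 6-FAM labelling, HpaI digestion and capillary electrophoresis. Bidirectional fitting against DMSO.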

Experiment [17] deals with Hepatocyte nuclear factor 6 (Homo sapiens) (UniProt Q9UBC0). Description: ATG_HNF6_CIS: Attagene CIS-FACTORIAL HepG2 Assay for human Hepatocyte Nuclear Factor 6 (HNF6) (AID 2282952). As to conditions: HepG2 Attagene cis-factorial HNF6 reporter transcription; actives raise or lower the signal. The essentials:
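HepG2 cells transiently transfected with cis-element-driven multiple reporter transcription units, dosed 24 h; reporter mRNA quantified by RT-PCR, FAM primer extension, HpaI digestion and capillary electrophoresis; bidirectional fit versus DMSO baseline.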

Experiment [18] deals with Heat shock factor protein 1 (Homo sapiens) (UniProt Q00613). Description: ATG_HSE_CIS: Attagene CIS-FACTORIAL HepG2 Assay for human Heat Shock Transcription Factor 1 (HSE) (AID 2282953). The conditions noted are these: HepG2 HSE cis-reporter, Attagene RNA transcription; actives raise or lower the signal. The essentials: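 After a 24 h incubation with test chemical, transfected HepG2 cells were harvested for RNA; reporter transcripts were measured by RT-PCR and capillary electrophoresis. Values reflect gain or loss of signal relative to DMSO.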

A short description of experiment [19]: ATG_MRE_CIS: Attagene CIS-FACTORIAL HepG2 Assay for human Metal Responsive Element (MRE) (AID 2282954). The conditions noted are these: HepG2 MRE cis-reporter transcription, Attagene multiplex; actives raise or lower the signal. The essentials: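 After a 24 h chemical exposure, transiently transfected HepG2 cells yield RNA whose reporter sequences are amplified, FAM-labelled and sized by capillary electrophoresis. Curves are fitted bidirectionally relative to DMSO.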

Experiment [20] is described as follows: ATG_PBREM_CIS: Attagene CIS-FACTORIAL HepG2 Assay for human Phenobarbital-responsive Enhancer Module (PBREM) (AID 2282955). The conditions noted are these: HepG2 PBREM cis-reporter, Attagene multiplexed transcription; actives raise or lower the signal. The essentials:
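HepG2 cells transiently transfected with multiple cis-regulated reporter units measure endogenous transcription factor activity; 24 h compound exposure. Reporter mRNA quantified by RT-PCR, fluorescent labelling, HpaI digestion and capillary electrophoresis; bidirectional fit versus DMSO.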

Active and inactive are the calls of the source. How the source made its calls: active means hit-call score of the fitted dose curve at least 0.9, where 1 is the maximum; inactive means score below 0.9.

Hepatocyte nuclear factor 6 (Homo sapiens), sequence (Q9UBC0 whole entry, looked up): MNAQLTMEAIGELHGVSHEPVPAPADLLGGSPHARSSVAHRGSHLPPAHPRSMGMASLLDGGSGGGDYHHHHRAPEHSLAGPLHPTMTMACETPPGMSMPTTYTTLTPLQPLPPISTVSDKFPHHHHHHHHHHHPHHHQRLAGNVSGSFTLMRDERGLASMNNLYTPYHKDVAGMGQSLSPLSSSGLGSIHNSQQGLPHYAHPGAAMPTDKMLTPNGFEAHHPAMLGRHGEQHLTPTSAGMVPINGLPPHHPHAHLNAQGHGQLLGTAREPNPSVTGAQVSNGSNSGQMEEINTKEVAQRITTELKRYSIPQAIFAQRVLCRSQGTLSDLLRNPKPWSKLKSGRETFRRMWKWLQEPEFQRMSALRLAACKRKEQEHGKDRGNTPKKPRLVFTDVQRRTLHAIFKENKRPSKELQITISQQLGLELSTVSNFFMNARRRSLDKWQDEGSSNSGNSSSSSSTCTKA
Bile acid receptor (Homo sapiens), sequence (Q96RI1 whole entry, looked up, the tested form may be a part): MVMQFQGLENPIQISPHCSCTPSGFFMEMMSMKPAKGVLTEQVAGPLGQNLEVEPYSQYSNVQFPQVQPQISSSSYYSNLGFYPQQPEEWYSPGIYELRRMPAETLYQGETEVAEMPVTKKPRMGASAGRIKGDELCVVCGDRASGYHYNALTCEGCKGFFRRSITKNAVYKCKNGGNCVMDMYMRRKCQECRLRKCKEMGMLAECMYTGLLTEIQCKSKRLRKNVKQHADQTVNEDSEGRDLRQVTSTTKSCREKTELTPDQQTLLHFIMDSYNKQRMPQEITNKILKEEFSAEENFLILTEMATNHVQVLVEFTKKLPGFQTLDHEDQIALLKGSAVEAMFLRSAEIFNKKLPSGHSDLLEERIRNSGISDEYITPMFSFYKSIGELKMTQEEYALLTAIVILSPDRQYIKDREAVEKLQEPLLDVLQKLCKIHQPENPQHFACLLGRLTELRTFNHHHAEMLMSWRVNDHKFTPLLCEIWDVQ
Hypoxia-inducible factor 1-alpha (Homo sapiens), sequence (Q16665 whole entry, looked up): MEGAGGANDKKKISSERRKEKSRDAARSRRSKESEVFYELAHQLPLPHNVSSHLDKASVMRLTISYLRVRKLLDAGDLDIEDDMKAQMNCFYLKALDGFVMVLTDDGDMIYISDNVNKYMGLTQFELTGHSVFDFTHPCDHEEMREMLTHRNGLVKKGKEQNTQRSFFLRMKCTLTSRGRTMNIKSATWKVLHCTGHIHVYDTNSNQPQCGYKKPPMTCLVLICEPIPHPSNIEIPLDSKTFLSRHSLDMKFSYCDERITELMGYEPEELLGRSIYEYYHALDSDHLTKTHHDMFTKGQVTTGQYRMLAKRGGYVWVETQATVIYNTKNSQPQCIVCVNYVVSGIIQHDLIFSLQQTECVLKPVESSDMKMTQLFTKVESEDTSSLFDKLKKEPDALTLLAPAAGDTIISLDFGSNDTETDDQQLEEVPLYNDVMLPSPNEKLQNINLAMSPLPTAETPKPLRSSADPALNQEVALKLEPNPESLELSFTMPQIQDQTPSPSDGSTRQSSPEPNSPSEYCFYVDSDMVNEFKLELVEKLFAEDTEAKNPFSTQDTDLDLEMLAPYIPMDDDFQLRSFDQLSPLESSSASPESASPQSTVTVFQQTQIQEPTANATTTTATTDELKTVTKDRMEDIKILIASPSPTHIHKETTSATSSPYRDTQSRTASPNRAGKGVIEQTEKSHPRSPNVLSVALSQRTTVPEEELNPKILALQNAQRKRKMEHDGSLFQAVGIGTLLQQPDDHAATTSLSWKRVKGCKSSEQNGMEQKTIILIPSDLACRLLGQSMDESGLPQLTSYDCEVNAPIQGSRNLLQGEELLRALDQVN
Hepatocyte nuclear factor 3-beta (Homo sapiens), sequence (Q9Y261 whole entry, looked up): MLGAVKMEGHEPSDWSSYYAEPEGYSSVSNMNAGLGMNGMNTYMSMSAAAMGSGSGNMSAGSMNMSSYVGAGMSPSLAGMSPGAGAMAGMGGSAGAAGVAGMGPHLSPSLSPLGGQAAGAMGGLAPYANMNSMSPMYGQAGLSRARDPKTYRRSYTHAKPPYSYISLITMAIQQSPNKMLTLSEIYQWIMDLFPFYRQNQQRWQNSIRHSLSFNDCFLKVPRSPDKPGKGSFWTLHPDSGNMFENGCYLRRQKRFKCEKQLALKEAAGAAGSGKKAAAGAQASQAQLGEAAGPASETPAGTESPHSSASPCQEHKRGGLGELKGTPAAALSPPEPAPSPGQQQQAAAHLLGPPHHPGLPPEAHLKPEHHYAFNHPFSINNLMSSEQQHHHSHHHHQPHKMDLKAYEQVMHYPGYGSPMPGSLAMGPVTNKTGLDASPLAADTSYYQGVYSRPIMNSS
Heat shock factor protein 1 (Homo sapiens), sequence (Q00613 whole entry, looked up): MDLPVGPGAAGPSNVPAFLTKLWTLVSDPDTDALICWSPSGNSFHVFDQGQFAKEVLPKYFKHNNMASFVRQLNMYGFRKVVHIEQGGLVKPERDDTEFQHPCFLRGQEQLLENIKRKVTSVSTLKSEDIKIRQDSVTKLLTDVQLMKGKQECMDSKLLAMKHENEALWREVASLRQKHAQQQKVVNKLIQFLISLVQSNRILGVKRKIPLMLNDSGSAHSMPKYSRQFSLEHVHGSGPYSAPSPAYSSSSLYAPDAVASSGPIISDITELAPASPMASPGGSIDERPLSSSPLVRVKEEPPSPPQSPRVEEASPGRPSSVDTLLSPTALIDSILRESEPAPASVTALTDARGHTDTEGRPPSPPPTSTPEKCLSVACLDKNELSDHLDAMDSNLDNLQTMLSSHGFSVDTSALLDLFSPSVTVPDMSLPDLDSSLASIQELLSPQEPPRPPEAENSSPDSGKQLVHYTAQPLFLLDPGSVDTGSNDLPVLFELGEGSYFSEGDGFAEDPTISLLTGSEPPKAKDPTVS

Consider `COC(=O)c1sccc1S(N)(=O)=O`, for which the outcome in experiment [1], in experiment [2], in experiment [3], in experiment [4], in experiment [5] and in experiment [6] was inactive. In addition, the call in experiment [7], in [8], in experiment [9], in experiment [10], in experiment [11] and in experiment [12] was inactive. The compound was called inactive in experiment [13], in [14], in experiment [15], in experiment [16], in experiment [17] and in experiment [18]. Besides, the compound was classed as inactive in [19] and in [20].

As for `CC=CC(F)(F)C(F)(F)C(F)(F)F`, the result in experiment [1], in [2], in experiment [3], in experiment [4], in experiment [5] and in [6] was inactive. The result in [7], in [8], in experiment [9], in [10], in experiment [11] and in [12] was inactive. For the same compound, the call in experiment [13], in experiment [14], in experiment [15], in experiment [16], in experiment [17] and in [18] was inactive. Besides, the result in experiment [19] and in experiment [20] was inactive.

Regarding `COC(=O)C1=C(C)NC(C)=C(C(=O)OCC(C)C)C1c1ccccc1[N+](=O)[O-]` (centres undefined), the AC50 is 18.6 µM (active) in experiment [1], 11.1 µM (active) in experiment [13] and 18 µM (active) in experiment [16]. The result in experiment [2], in experiment [3], in experiment [4], in experiment [5], in [6] and in experiment [7] was inactive. In addition, the call in [8], in experiment [9], in [10], in experiment [11], in experiment [12] and in experiment [14] was inactive. The compound was called inactive in experiment [15], in [17], in [19] and in experiment [20].

On to `O=C(c1ccc(O)cc1)c1ccc(O)cc1O`, for which the outcome in [1], in experiment [2], in experiment [3], in experiment [4], in experiment [6] and in experiment [7] was inactive. The call in experiment [8], in [9], in [10], in experiment [11], in experiment [12] and in [13] was inactive. Also, the outcome in [14], in [15], in experiment [16], in experiment [17], in experiment [18] and in experiment [19] was inactive. Moreover, the outcome in experiment [20] was inactive. Also, in experiment [5], the half-maximal activity concentration (AC50) was 0.84 µM (active).
